We go through 6 compounds from PubChem BioAssay (EPA / NIEHS).

Assay [1] has as its target Glucocorticoid receptor (Homo sapiens) (UniProt P04150). Put plainly: ATG_GR_TRANS: Attagene TRANS-FACTORIAL HepG2 Assay for human Glucocorticoid Receptor (GR) (AID 2282978; active = hit-call score of the fitted dose curve at least 0.9, where 1 is the maximum;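 note: activators score as hits since higher reporter transcript over DMSO is fitted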). To be noted: HepG2 Attagene TRANS GR reporter, mRNA transcription. In short, it runs like this: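 Measurement of GAL4-UAS-driven reporter mRNA in human HepG2 liver cells 24 h post-dosing, using RT-PCR with fluorescent labelling and capillary electrophoresis; the transfected constructs report exogenous NR-GAL4 chimera activity, fitted upward against DMSO.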

Assay [2] concerns the target Bile acid receptor (Homo sapiens) (UniProt Q96RI1). Nature of the assay: ATG_FXR_TRANS: Attagene TRANS-FACTORIAL HepG2 Assay for Farnesoid X Receptor (FXR) (AID 2282979; active = hit-call score of the fitted dose curve at least 0.9, where 1 is the maximum;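 note: hits raise reporter mRNA above DMSO so AC50 marks FXR activation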). To be noted: HepG2 Attagene TRANS FXR-GAL4 reporter transcription. Put shortly: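 Reporter transcripts from transfected HepG2 cells were measured 24 h after dosing, using RT-PCR with capillary electrophoresis of 6-FAM-labelled fragments. The read-out reflects activity of exogenous FXR-Gal4 chimera on GAL4-UAS units, with induction relative to DMSO.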

For assay [3], the target named is Oxysterols receptor LXR-beta (Homo sapiens) (UniProt P55055). Nature of the assay: ATG_LXRb_TRANS: Attagene TRANS-FACTORIAL HepG2 Assay for human Liver X Receptor beta (LXRb) (AID 2282981; active = hit-call score of the fitted dose curve at least 0.9, where 1 is the maximum). To be noted: HepG2 Attagene TRANS GAL4-LXRb reporter, mRNA. Put shortly:
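In this TRANS format, exogenous chimeric NR-Gal4 protein activity, not endogenous factors, drives reporter expression in transfected human HepG2 cells. Exposure lasted 24 h; reporter mRNA was read by fluorescent capillary electrophoresis.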

Assay [4] deals with Hepatocyte nuclear factor 4-alpha (Homo sapiens) (UniProt P41235). Nature of the assay: ATG_HNF4a_TRANS: Attagene TRANS-FACTORIAL HepG2 Assay for human Hepatocyte Nuclear Factor 4 alpha (HNF4a) (AID 2282982; active = hit-call score of the fitted dose curve at least 0.9, where 1 is the maximum). To be noted: HepG2 HNF4a transactivation reporter, mRNA readout. In short, it runs like this: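 Cells used were human HepG2, transiently carrying GAL4-UAS reporter units read out against exogenous NR-GAL4 chimeras. Reporter transcript levels after 24 h dosing were quantified by fluorescent RT-PCR and capillary electrophoresis.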
Sequence of Hepatocyte nuclear factor 4-alpha (Homo sapiens) (P41235 whole entry, looked up, the tested form may be a part): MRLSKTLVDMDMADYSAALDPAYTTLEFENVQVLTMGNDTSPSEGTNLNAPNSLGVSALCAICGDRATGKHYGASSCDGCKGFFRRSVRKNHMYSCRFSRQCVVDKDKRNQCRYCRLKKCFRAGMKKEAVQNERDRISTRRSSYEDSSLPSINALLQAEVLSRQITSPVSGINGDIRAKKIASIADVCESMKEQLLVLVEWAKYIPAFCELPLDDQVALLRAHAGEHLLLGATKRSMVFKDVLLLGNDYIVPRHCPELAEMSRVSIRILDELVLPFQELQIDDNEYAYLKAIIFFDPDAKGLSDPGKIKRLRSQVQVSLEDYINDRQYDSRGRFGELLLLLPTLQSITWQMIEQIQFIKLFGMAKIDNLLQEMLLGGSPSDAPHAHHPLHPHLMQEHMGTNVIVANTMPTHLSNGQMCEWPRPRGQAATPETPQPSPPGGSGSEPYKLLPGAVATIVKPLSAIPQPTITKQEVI

In assay [5] the target is Nuclear receptor subfamily 4 group A member 2 (Homo sapiens) (UniProt P43354). Put plainly: ATG_NURR1_TRANS: Attagene TRANS-FACTORIAL HepG2 Assay for human Nuclear Receptor Related Protein 1 (NURR1) (AID 2282985; active = hit-call score of the fitted dose curve at least 0.9, where 1 is the maximum). To be noted: HepG2 Attagene TRANS reporter, mRNA readout. Put shortly: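 After 24 h chemical dosing, total RNA from transiently transfected HepG2 cells was reverse-transcribed and reporter cDNA PCR-amplified, FAM-labelled and analysed by capillary electrophoresis. Activity fitted in positive direction, DMSO as negative control.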

Assay [6] deals with Transcriptional activator Myb (Homo sapiens) (UniProt P10242). Put plainly: ATG_Myb_CIS: Attagene CIS-FACTORIAL HepG2 Assay for human Myeloblastosis (Myb) Proto-Oncogene Transcription Factor (AID 2282986). Conditions: HepG2 Attagene CIS-FACTORIAL Myb reporter transcription; actives raise or lower the signal. In short, it runs like this: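 Fluorescence signals from capillary electrophoresis of RT-PCR-amplified reporter cDNA give the read-out. Cells: HepG2 transfected with multiple cis-regulated reporter units. Exposure lasts 24 hours; DMSO defines baseline for gain or loss of signal.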
Sequence of Transcriptional activator Myb (Homo sapiens) (P10242 whole entry, looked up): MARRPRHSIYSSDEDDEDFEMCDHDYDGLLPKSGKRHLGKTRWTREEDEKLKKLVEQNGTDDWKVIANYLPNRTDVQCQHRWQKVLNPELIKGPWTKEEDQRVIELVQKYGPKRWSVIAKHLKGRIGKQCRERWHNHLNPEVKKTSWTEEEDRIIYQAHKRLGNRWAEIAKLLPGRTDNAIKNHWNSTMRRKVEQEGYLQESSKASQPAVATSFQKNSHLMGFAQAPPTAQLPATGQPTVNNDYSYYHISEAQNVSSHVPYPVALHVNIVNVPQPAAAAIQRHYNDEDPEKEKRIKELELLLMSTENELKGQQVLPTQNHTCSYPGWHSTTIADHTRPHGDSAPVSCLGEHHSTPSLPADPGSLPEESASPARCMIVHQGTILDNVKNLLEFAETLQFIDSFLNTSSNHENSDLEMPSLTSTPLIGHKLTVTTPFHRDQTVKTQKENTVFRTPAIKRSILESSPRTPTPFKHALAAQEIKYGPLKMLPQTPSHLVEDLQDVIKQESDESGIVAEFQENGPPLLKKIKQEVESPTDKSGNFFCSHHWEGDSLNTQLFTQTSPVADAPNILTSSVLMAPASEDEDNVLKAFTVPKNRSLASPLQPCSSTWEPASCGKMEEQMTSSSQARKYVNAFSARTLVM

The target of assay [7] is Nuclear respiratory factor 1 (Homo sapiens) (UniProt Q16656). Nature of the assay: ATG_NRF1_CIS: Attagene CIS-FACTORIAL HepG2 Assay for human Nuclear Respiratory Factor 1 (NRF1) Orphan Gene (AID 2282987). To be noted: HepG2 NRF1 cis-element reporter, Attagene multiplex; actives raise or lower the signal. Put shortly:
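Transcriptional reporter readout, one component of a 52-endpoint multiplexed HepG2 panel. Exposure 24 h; mRNA detected via RT-PCR and fluorescent capillary electrophoresis; fitting in both directions against DMSO.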

Assay [8] in a line: ATG_NFI_CIS: Attagene CIS-FACTORIAL HepG2 Assay for human Nuclear Factor I (NFI) (AID 2282989). To be noted: HepG2 cis-regulatory reporter, NFI response element transcription; actives raise or lower the signal. In short, it runs like this: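 Endogenous TF activity in HepG2 cells transiently transfected with cis-element-driven multiplexed reporter units, read 24 h after dosing. Reporter mRNA quantified by RT-PCR, 6-FAM labelling, HpaI digestion and capillary electrophoresis; bidirectional fit versus DMSO.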

Assay [9] has as its target Myc proto-oncogene protein (Homo sapiens) (UniProt P01106). Nature of the assay: ATG_Myc_CIS: Attagene CIS-FACTORIAL HepG2 Assay for human Myelocytomatosis (Myc) Proto-Oncogene Transcription Factor (AID 2282990). To be noted: HepG2, Attagene cis-reporter transcription factor activity; actives raise or lower the signal. In short, it runs like this:
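HepG2 cells transiently transfected with multiple cis-promoter-driven reporter transcription units, so endogenous TF activity is read. After 24 h compound exposure, reporter mRNA was quantified by RT-PCR, 6-FAM labelling, HpaI digestion and capillary electrophoresis; bidirectional fit versus DMSO.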

The nature of assay [10]: ATG_NF_kB_CIS: Attagene CIS-FACTORIAL HepG2 Assay for human Nuclear Factor Kappa B (NF-kB) (AID 2282991). To be noted: HepG2 Attagene cis-factorial NF-kB reporter mRNA; actives raise or lower the signal. In short, it runs like this:
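HepG2, transient multi-reporter transfection, cis promoter elements (endogenous TFs). 24 h exposure. Total RNA → RT → PCR → 6-FAM label → HpaI → CE. Gain/loss vs DMSO.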

The nature of assay [11]: ATG_NRF2_ARE_CIS: Attagene CIS-FACTORIAL HepG2 Assay for human Nuclear Factor Erythroid 2 Related Factor 2 (NFR2) response to Antioxidant Response Elements (ARE) (AID 2282992). Conditions: HepG2 Attagene ARE/NRF2 reporter, transcription factor activity; actives raise or lower the signal. In short, it runs like this:
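Transient MRTU transfection of HepG2; 24 h compound exposure; TriZol RNA, RT with oligo(dT), PCR, 6-FAM primer extension, HpaI cut, CE. Bidirectional fit vs DMSO.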

Assay [12] can be described thus: ATG_Oct_MLP_CIS: Attagene CIS-FACTORIAL HepG2 Assay for human Octamer-Binding Transcription Factor (Oct) (AID 2282993). To be noted: HepG2 Attagene cis-factorial Oct reporter, mRNA; actives raise or lower the signal. Put shortly:
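HepG2 cells transiently transfected with cis-element-driven reporter transcription units (endogenous TF activity); 24 h compound exposure. Reporter mRNA quantified by RT-PCR, 6-FAM labelling, HpaI digestion and capillary electrophoresis; bidirectional fit versus DMSO baseline.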

Assay [13] deals with Cellular tumor antigen p53 (Homo sapiens) (UniProt P04637). Put plainly: ATG_p53_CIS: Attagene CIS-FACTORIAL HepG2 Assay for human p53 Transcription Factor (AID 2282994). To be noted: HepG2 p53 cis-element reporter, Attagene mRNA; actives raise or lower the signal. Put shortly:
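HepG2, transient MRTU transfection (cis promoter elements, endogenous TFs); 24 h dosing; RNA isolation, RT-PCR, 6-FAM primer extension, HpaI digest, CE fluorescence; bidirectional fit vs DMSO.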

In assay [14] the target is Estrogen-related receptor gamma (Homo sapiens) (UniProt P62508). Nature of the assay: ATG_ERRg_TRANS: Attagene TRANS-FACTORIAL HepG2 Assay for human Estrogen-Related Receptor gamma (ERRg) (AID 2282977; active = hit-call score of the fitted dose curve at least 0.9, where 1 is the maximum;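 note: hits increase reporter signal over DMSO so potencies reflect activators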). Conditions: HepG2 Attagene TRANS reporter, ERRg transactivation. In short, it runs like this:
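Transfect HepG2 with multiple GAL4-UAS reporter transcription units; dose chemicals 24 h; isolate RNA, reverse-transcribe with oligo(dT), PCR-amplify, label with 6-FAM, digest with HpaI; size fragments by capillary electrophoresis. DMSO serves as negative control.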

Assay [15] has as its target Oxysterols receptor LXR-alpha (Homo sapiens) (UniProt Q13133). Nature of the assay: ATG_LXRa_TRANS: Attagene TRANS-FACTORIAL HepG2 Assay for human Liver X Receptor alpha (LXRa) (AID 2282980; active = hit-call score of the fitted dose curve at least 0.9, where 1 is the maximum). Conditions: HepG2 Attagene TRANS reporter, LXRa transactivation. In short, it runs like this: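 Chemical-induced reporter mRNA measured by RT-PCR with fluorescent labelling and capillary electrophoresis after 24 h dosing of transiently transfected HepG2 cells expressing exogenous NR-Gal4 chimeras; increases scored against DMSO baseline.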

A short description of assay [16]: ATG_M_06_TRANS: Attagene TRANS-FACTORIAL HepG2 Assay for M06 Transcription Factor (Internal Marker) (AID 2282983; active = hit-call score of the fitted dose curve at least 0.9, where 1 is the maximum). Conditions: HepG2 Attagene TRANS M06 internal marker reporter. Put shortly:
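Cells: HepG2, transient multi-reporter transfection. Exposure: 24 h. Detection: RT-PCR, 6-FAM labelling, HpaI digestion (2 h, 37 °C), capillary electrophoresis. Baseline: DMSO.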

A short description of assay [17]: ATG_M_32_TRANS: Attagene TRANS-FACTORIAL HepG2 Assay for M32 Transcription Factor (Internal Marker) (AID 2282984; active = hit-call score of the fitted dose curve at least 0.9, where 1 is the maximum;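 note: transcript level of a background control reporter unit measured by RT-PCR and capillary electrophoresis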). To be noted: HepG2 Attagene TRANS M32 internal marker reporter. Put shortly:
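Human hepatoma HepG2, transient MRTU transfection, 24 h treatment. RNA → RT-PCR → fluorescent primer extension → HpaI digest (2 h, 37 C) → CE. Positive-direction fit vs DMSO.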

A short description of assay [18]: BSK_3C_TissueFactor: BioMAP Diversity Plus: 3C Assay for Tissue Factor Biomarker Activity (AID 2282997). Conditions: BioMAP 3C HUVEC, tissue factor biomarker readout; actives raise or lower the signal. Put shortly: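 Dosing of human umbilical vein endothelial cells preceded a 24 h incubation. Tissue Factor was then read by ELISA, with increases and decreases both scored relative to DMSO controls.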

A short description of assay [19]: BSK_3C_uPAR: BioMAP Diversity Plus: 3C Assay for Urokinase-type plasminogen activator receptor (uPAR) Biomarker Activity (AID 2282998). To be noted: BioMAP 3C HUVEC, uPAR biomarker ELISA; actives raise or lower the signal. Put shortly:
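Primary human umbilical vein endothelial cells, 3C system; surface uPAR measured by ELISA 24 h after dosing. Cytotoxicity via SRB total protein in parallel cultures; bidirectional fit against DMSO.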
On the technique in general: An ELISA detects its analyte on a solid surface through an enzyme-linked reagent.

The AC50 is the midpoint of the concentration-response curve, whichever way the signal moves.

Records with an inconclusive call do not appear. Activity calls are given as the source filed them. Rule for the calls, unless noted: active = hit-call score of the fitted dose curve at least 0.9, where 1 is the maximum; inactive = score below 0.9.

Sequence of Glucocorticoid receptor (Homo sapiens) (P04150 whole entry, looked up, the tested form may be a part): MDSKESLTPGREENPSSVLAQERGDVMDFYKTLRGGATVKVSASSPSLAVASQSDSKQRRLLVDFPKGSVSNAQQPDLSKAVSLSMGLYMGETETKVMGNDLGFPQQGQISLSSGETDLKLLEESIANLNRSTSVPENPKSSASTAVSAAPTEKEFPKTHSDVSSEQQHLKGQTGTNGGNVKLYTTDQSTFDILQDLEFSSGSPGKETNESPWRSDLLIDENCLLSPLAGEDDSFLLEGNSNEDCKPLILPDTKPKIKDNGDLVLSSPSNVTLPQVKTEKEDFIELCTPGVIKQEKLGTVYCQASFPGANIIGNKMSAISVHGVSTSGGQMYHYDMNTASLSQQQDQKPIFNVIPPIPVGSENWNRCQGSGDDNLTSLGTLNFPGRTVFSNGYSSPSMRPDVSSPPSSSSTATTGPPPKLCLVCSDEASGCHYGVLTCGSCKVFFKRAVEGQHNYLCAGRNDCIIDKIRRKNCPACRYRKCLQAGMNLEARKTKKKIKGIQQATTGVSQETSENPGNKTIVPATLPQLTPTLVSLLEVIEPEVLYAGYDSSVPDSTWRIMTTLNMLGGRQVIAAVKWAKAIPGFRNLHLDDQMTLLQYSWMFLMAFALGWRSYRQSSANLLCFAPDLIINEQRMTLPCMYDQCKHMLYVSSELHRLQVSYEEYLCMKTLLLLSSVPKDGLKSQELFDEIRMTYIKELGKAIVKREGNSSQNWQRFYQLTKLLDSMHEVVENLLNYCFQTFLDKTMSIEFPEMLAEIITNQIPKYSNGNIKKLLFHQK
Sequence of Myc proto-oncogene protein (Homo sapiens) (P01106 whole entry, looked up): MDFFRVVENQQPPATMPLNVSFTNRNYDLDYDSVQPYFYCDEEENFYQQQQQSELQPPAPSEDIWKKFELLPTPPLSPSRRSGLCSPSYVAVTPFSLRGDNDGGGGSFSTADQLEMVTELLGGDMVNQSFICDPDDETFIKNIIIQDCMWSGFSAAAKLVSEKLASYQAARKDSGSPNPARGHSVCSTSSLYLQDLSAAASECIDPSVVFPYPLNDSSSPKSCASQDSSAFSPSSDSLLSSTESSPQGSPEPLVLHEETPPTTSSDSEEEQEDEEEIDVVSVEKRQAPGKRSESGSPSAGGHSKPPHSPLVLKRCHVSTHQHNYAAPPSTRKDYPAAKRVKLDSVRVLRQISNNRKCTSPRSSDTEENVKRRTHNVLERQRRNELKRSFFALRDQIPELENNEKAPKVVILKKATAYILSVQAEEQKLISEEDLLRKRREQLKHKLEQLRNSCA
Sequence of Oxysterols receptor LXR-beta (Homo sapiens) (P55055 whole entry, looked up, the tested form may be a part): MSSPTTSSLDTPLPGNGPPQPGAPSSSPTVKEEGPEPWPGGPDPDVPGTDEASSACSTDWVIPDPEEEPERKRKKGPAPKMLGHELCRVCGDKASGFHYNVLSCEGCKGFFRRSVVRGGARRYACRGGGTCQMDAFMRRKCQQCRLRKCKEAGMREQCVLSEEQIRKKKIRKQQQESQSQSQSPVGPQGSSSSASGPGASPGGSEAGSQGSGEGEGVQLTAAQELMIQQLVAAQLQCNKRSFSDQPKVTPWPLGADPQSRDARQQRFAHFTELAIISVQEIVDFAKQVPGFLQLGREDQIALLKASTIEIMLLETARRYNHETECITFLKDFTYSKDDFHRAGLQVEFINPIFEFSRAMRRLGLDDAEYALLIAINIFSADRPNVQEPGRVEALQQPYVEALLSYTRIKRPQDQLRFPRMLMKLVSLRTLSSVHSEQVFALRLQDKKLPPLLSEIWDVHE
Sequence of Bile acid receptor (Homo sapiens) (Q96RI1 whole entry, looked up, the tested form may be a part): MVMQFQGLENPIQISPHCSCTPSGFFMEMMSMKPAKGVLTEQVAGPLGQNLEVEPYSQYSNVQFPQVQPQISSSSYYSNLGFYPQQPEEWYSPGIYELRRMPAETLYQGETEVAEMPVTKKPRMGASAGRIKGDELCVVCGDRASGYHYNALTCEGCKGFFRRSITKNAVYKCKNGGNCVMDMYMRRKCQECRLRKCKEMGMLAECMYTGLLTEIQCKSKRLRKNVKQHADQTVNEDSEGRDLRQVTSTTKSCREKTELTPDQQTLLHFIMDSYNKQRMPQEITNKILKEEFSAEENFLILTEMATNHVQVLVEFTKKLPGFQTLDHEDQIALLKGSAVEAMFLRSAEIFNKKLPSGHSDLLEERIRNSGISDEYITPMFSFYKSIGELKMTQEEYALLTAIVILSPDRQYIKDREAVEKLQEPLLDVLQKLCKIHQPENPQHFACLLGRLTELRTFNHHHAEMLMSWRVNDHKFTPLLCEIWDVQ
Sequence of Estrogen-related receptor gamma (Homo sapiens) (P62508 whole entry, looked up, the tested form may be a part): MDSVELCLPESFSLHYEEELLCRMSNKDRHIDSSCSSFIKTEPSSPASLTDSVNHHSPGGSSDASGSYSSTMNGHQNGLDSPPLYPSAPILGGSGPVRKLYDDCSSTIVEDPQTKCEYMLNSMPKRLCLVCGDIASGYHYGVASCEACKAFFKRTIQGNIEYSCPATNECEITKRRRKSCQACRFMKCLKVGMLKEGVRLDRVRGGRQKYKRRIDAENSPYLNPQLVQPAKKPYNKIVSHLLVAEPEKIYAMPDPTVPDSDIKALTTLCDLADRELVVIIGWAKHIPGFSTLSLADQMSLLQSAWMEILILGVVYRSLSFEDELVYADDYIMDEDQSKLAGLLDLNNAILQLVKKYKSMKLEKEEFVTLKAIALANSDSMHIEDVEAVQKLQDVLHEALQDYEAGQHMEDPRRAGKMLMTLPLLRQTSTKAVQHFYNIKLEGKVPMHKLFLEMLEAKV
Sequence of Oxysterols receptor LXR-alpha (Homo sapiens) (Q13133 whole entry, looked up, the tested form may be a part): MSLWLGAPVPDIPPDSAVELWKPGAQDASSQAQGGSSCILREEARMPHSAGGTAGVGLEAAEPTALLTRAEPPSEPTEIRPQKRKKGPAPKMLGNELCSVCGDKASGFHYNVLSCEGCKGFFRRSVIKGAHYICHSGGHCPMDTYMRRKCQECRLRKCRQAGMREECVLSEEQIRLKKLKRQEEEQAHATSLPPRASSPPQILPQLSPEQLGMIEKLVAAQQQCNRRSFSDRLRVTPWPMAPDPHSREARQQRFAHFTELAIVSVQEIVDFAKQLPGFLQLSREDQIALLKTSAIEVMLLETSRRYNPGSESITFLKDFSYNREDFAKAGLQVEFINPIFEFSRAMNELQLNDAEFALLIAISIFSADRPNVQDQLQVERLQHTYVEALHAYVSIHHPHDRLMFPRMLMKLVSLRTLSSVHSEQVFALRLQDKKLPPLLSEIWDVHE
Sequence of Cellular tumor antigen p53 (Homo sapiens) (P04637 whole entry, looked up): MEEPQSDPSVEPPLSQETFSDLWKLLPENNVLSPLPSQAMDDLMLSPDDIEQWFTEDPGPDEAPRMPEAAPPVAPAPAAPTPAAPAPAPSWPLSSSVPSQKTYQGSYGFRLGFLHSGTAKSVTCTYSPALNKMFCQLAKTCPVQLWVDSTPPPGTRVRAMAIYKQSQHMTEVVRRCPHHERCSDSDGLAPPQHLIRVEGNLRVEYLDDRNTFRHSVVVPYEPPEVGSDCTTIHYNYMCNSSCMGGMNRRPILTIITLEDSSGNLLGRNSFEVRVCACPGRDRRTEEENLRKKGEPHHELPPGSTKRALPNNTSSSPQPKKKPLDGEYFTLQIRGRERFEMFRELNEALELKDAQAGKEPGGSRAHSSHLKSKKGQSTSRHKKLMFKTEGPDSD

With `CCCCCCCCCCCCC`, the call in assay [1], in assay [2], in assay [3], in assay [4], in assay [5] and in assay [6] was inactive. For the same compound, the compound was classed as inactive in assay [7], in assay [8], in assay [9], in assay [10], in assay [11] and in assay [12]. The compound was called inactive in assay [13].

As for `COC(=O)c1ccc(C(=O)OC)c(C(=O)OC)c1`, the call in assay [14], in [15], in assay [3], in assay [4], in assay [16] and in assay [17] was inactive. The outcome in [6], in assay [7], in [8], in assay [9], in assay [10] and in assay [11] was inactive.

As for `O=C(O)CC(C(=O)O)S(=O)(=O)O` (stereo not drawn), the compound was called inactive in assay [14], in assay [17], in [6], in assay [7], in [8] and in assay [9]. Also, the call in assay [11], in [12] and in assay [13] was inactive.

As for `C=CCCCCCCCCC=O`, the compound was classed as inactive in [14], in assay [15], in [4], in [16], in assay [17] and in [6]. Moreover, the compound was classed as inactive in assay [7], in [8], in assay [9], in assay [11], in [12] and in assay [13]. Further, the result in [18] and in assay [19] was inactive.

Consider `Cc1c[nH]c(=O)[nH]c1=O`, for which the compound was called inactive in [1], in assay [2], in assay [3], in assay [4], in [16] and in assay [6]. Besides, the compound was called inactive in [7], in [8], in assay [9], in assay [10], in [11] and in assay [13].

As to `CCCCCCCCCCCCc1ccc(O)cc1`, the result in assay [1], in assay [2], in [15], in assay [16], in assay [17] and in assay [6] was inactive. Moreover, the result in assay [8], in assay [9], in assay [10], in [11], in assay [12] and in [13] was inactive. Moreover, the AC50 in assay [3] was 15.1 µM (active).
